Drawing on PubChem BioAssay (NCATS), this text covers Potency and outcome for 33 molecules.

Structures are written as SMILES. Results filed as inconclusive are left out. Active and inactive are the calls of the source. Calls come from the whole dose curve; as a rule, active = well fitted curve in the direction sought with a large enough effect; inconclusive = small, poorly fitted or top-dose-only effect, or another doubt; inactive = no such curve, though single readings can be large; an effect the other way counts as inactive or inconclusive.

Test [1] in a line: qHTS to identify inhibitors of the type 1 interferon - major histocompatibility complex class I in skeletal muscle: primary screen against the NCATS Pharmaceutical Collection (AID 1347407). The procedure, abridged: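 Immortalized human myoblasts (C25cl48) with HiBiT knocked into endogenous HLA-B*08:01 were stimulated with 4 ng/ml IFN-beta and treated with compounds (8-point, 1:5, top 46 uM final) for 24 h at 37 C; HiBiT lytic luminescence read.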
(In general: qHTS replaces the single test concentration by a dilution series.)

Test [2] can be described thus: qHTS to identify inhibitors of the type 1 interferon - major histocompatibility complex class I in skeletal muscle: primary screen against the NCATS Mechanism Interrogation Plate v5.0 (MIPE) Libary (AID 1347411). Note: nearly all actives have a fitted effect of over 65% in size. Note: potency is the fitted concentration of half-maximal effect. The method in brief: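 Luminescence from CRISPR HiBit-tagged endogenous HLA-B in human myoblasts reported MHC class I level after 24 h of IFN-beta (4 ng/ml) plus compound. Compounds ran as 11-point 1:3 series, top 46 uM final.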

In test [3] the target is Protein phosphatase 1D (Homo sapiens) (UniProt O15297). The test is described as follows: RapidFire Mass Spectrometry qHTS Assay for Modulators of WT P53-Induced Phosphatase 1 (WIP1) (AID 1347424). Note: potency is the fitted concentration of half-maximal effect. The procedure, abridged: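 RapidFire MS readout of dephosphorylated VEPPL-S-QETFS product, with 1 uM isotope-labelled peptide standard. Reaction: 10 nM WIP1, 2 uM phosphopeptide substrate, 5 min, room temperature, after 1 h compound preincubation; stopped with 0.5% formic acid.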

Test [4] shares this target. Put plainly: Rhodamine-PBP qHTS Assay for Modulators of WT P53-Induced Phosphatase 1 (WIP1) (AID 1347425). The procedure, abridged: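 5 nM WIP1 + 10 uM Rh-PBP, 50 mM Tris pH 7.5, 30 mM MgCl2, 1 mM TCEP, 0.1 mM EGTA, BSA; cpds pinned, 1 hr RT; + 10 uM phosphopeptide; fluorescence 1-min reads x 11 min; delta = f1 - f0.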
Test [5] is described as follows: Primary qHTS for inhibitors of La Crosse Virus (LACV) - induced cell death in SH-SY5Y cells (AID 1508616).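 Note: top concentration of the series differs between compounds; higher means more rescue of cells from virus-induced death.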 The method in brief:
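Rescue of virus-induced death was read as ATPLite luminescence after 6 days at 37C, scaled between DMSO wells with LACV and without virus. Cells were SH-SY5Y, 6000/well, infected at 0.01 MOI after compound addition.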

A short description of test [6]: qHTS for inhibitors of adenylyl cyclases using a fission yeast platform: a pilot screen against the NCATS LOPAC library (AID 1347410). The procedure, abridged: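 S. pombe CHP2027 (AC9-GNAS-PDE4D2) carrying a PKA-repressed fbp1-GFP reporter was exposed to LOPAC compounds (final up to 57 µM) for 18 h at 30C in the dark, in EMM with histidine, lysine and uracil; GFP gain-of-signal read by laser scanning cytometry.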

Test [7] is described as follows: Validation qHTS assay for inhibitors of Activation Induced Cytidine Deaminase (AID): UDG Counterscreen signal (AID 1347427). The method in brief: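 Fluorescence at 560 nm excitation, 665 nm emission reports UDG signal after 250 mM NaOH (2x) addition and 30 min. Enzymes (AID 1 uM, UDG 2 U/mL, at 4/3x) preincubated 10 min with compound, then 4 h with 4x 250 nM DJC20/DJC23 substrate at room temperature.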

In test [8] the target is Single-stranded DNA cytosine deaminase (Homo sapiens) (UniProt Q9GZX7). The test is described as follows: Validation qHTS assay for inhibitors of Activation Induced Cytidine Deaminase (AID): AID signal (AID 1347429). The method in brief: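 Compounds (final up to 114 uM) preincubated with AID plus UDG; 250 nM DJC20/DJC23 substrate mix (4x stock) added, 4 hr at room temperature, then NaOH, 30 min. Read 1 fluorescence at 540 nm excitation, 590 nm emission.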
Sequence of Single-stranded DNA cytosine deaminase (Homo sapiens) (Q9GZX7 whole entry, looked up): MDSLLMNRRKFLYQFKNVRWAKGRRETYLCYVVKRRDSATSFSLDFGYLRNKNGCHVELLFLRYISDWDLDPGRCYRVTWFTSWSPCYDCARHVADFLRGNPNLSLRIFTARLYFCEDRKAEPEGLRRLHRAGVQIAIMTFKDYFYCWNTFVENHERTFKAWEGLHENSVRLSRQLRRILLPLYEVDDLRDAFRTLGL

Sequence of Protein phosphatase 1D (Homo sapiens) (O15297 whole entry, looked up): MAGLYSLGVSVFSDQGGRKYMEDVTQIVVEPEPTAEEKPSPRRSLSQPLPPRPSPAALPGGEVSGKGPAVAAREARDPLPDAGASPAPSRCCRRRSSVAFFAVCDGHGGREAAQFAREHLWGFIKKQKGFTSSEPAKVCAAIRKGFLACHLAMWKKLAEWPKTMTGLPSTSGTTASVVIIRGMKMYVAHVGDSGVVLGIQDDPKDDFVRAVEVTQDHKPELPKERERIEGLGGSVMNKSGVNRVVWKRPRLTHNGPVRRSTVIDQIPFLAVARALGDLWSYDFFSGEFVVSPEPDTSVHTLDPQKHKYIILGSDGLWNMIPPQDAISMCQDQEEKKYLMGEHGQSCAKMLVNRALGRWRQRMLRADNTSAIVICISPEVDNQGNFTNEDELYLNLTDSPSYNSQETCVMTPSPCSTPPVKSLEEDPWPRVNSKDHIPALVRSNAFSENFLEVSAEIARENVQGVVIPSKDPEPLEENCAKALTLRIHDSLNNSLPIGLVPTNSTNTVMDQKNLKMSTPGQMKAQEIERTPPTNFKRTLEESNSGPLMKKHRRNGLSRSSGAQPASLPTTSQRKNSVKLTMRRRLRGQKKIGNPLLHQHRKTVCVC

As to `O=C(NC(Cc1cc(=O)[nH]c2ccccc12)C(=O)O)c1ccc(Cl)cc1` (configuration not stated), the Potency entry in test [1], in test [2], in test [3] and in test [5] was “inactive” in each case. In test [4], the molecule was classed as inactive.
For `Cc1cccc(CN2CCN(C(c3ccccc3)c3ccc(Cl)cc3)CC2)c1` (configuration not stated), the Potency result in test [1], in test [2], in test [3] and in test [5] was “inactive” in each case. For the same molecule, in test [4], the outcome was inactive.
With `CC1=C(C)C(=O)C(C(CCCCCC(=O)O)c2ccccc2)=C(C)C1=O` (configuration not stated), the Potency result in test [1], in test [2], in test [3] and in test [5] was “inactive” each time. Moreover, the call in test [4] was inactive.
As for `CN(C)C(=O)COC(=O)Cc1ccc(OC(=O)c2ccc(N=C(N)N)cc2)cc1`, the Potency entry in test [1], in test [2], in test [3] and in test [5] was “inactive” throughout. Further, the result in test [4] was inactive.
As for `COc1cc(OC)c(C(=O)CCCN2CCCC2)c(OC)c1`, the Potency result in test [1], in test [2], in test [3] and in test [5] was “inactive” throughout. For the same molecule, the molecule was called inactive in test [4].
With `CCC[C@@H]1C[C@@H](C(=O)N[C@@H]([C@H]2O[C@H](SC)[C@H](O)[C@@H](O)[C@H]2O)[C@@H](C)O)N(C)C1`, the Potency result in test [1], in test [3] and in test [5] was “inactive” each time. The outcome in test [4] was inactive.
For `Cc1cc(C2CCCCC2)n(O)c(=O)c1`, the Potency result in test [1] and in test [3] was “inactive” in each case. For the same molecule, the outcome in test [4] was inactive.
For the molecule `O=C(O)CCNC(=O)c1ccc(N=Nc2ccc(O)c(C(=O)O)c2)cc1`, the Potency entry in test [1], in test [2], in test [3] and in test [5] was “inactive” in each case. In test [4], the molecule was classed as inactive.
Turning to `Cc1cc2c(s1)Nc1ccccc1N=C2N1CCN(C)CC1`, the Potency entry in test [1], in test [2], in test [3] and in test [5] was “inactive” in each case. Besides, the molecule was called inactive in test [4].
`CC(C)[C@H](N)C(=O)OCCOCn1cnc2c(=O)[nH]c(N)nc21`: the Potency result in test [1], in test [2], in test [3] and in test [5] was “inactive” in each case. The outcome in test [4] was inactive.
As for `N=C(N=C(N)N)N1CCOCC1`, the Potency entry in test [1], in test [3] and in test [5] was “inactive” throughout. The call in test [4] was inactive.
`CC1Cc2ccccc2N1NC(=O)c1ccc(Cl)c(S(N)(=O)=O)c1` (configuration not stated): the Potency entry in test [1], in test [2], in test [3] and in test [5] was “inactive” each time. Moreover, the result in test [4] was inactive.
With `Nc1cccc2c1CN(C1CCC(=O)NC1=O)C2=O` (configuration not stated), the Potency entry in test [1], in test [3] and in test [5] was “inactive” each time. Besides, the outcome in test [4] was inactive.
For `CCCCc1ccc2nc(NC(=O)OC)[nH]c2c1`, the Potency entry in test [1], in test [3] and in test [5] was “inactive” throughout. In addition, the result in test [4] was inactive.
With `NC(=O)Cc1cccc(C(=O)c2ccccc2)c1N`, the Potency entry in test [1], in test [3] and in test [5] was “inactive” in each case. Also, in test [4], the call was inactive.
For the molecule `CCCOc1ccc2nc(NC(=O)OC)[nH]c2c1`, the Potency result in test [1], in test [3] and in test [5] was “inactive” in each case. The outcome in test [4] was inactive.
For `Cc1cc(O)c2c(c1)C(=O)c1cc(O)cc(O)c1C2=O`, the molecule was classed as inactive in test [6] and in test [8]. Also, the Potency entry in test [2], in test [7] and in test [5] was “inactive” in each case.
In the case of `CC(=O)NC[C@H]1CN(c2ccc(N3CCOCC3)c(F)c2)C(=O)O1`, the outcome in test [6] was inactive. Besides, the Potency entry in test [2] is “inactive”.
Consider `CN(c1nccc(=O)[nH]1)C1CCN(c2nc3ccccc3n2Cc2ccc(F)cc2)CC1`, for which the Potency entry in test [1], in test [3] and in test [5] was “inactive” each time. Further, the molecule was called inactive in test [4].
As to `C=C(c1ccc(C(=O)O)cc1)c1cc2c(cc1C)C(C)(C)CCC2(C)C`, the Potency result in test [1] and in test [5] was “inactive” throughout. The Potency in test [3] is 4.47 µM (active).
With `Cc1cc(Cl)ccc1OCCCC(=O)NO`, the result in test [6] was inactive. In addition, the Potency entry in test [2] was “inactive”.
In the case of `COc1ccccc1N1CCN(CCN(C(=O)C2CCCCC2)c2ccccn2)CC1`, the result in test [6] and in test [8] was inactive. The Potency entry in test [2], in test [7] and in test [5] was “inactive” each time.
For the molecule `O=C1c2c(O)cc(O)cc2OC(c2ccc(O)c(O)c2)C1O` (configuration not stated), the outcome in test [6] and in test [8] was inactive. In addition, the Potency entry in test [2], in test [7] and in test [5] was “inactive” each time.
As for `Nc1nc(N)c(N=O)c(OCC2CCCCC2)n1`, the call in test [6] and in test [8] was inactive. In addition, the Potency entry in test [2], in test [7] and in test [5] was “inactive” in each case.
`Cc1cc(=O)c2c(O)c3c(O)cc(=O)c4c3c3c(cc(O)c1c23)C(C)(C)C=4O`: the Potency entry in test [1], in test [3] and in test [5] was “inactive” in each case. The outcome in test [4] was inactive.
As to `Clc1ccc2c(N3CCN(CCCN4CCN(c5ccnc6cc(Cl)ccc56)CC4)CC3)ccnc2c1`, in test [6], the result was inactive. The Potency result in test [2] is “inactive”.
For the molecule `Clc1ccc(C(Cn2ccnc2)OCc2ccc(Sc3ccccc3)cc2)c(Cl)c1` (configuration not stated), the Potency result in test [1], in test [3] and in test [5] was “inactive” throughout. In test [4], the result was inactive.
For `O=Nc1c(-c2c(O)[nH]c3cc(Br)ccc23)[nH]c2ccccc12`, the outcome in test [6] and in test [8] was inactive. The Potency in test [2] was 14.7 µM (active). In addition, the Potency result in test [7] was “inactive”.
Regarding `COc1ccc2cc([C@H](C)C(=O)O)ccc2c1`, the result in test [6], in test [4] and in test [8] was inactive. The Potency entry in test [2], in test [3], in test [7] and in test [5] was “inactive” in each case.
Regarding `NS(=O)(=O)c1cc(C(=O)O)c(NCc2ccco2)cc1Cl`, the Potency entry in test [1], in test [3] and in test [5] was “inactive” each time. Besides, the outcome in test [4] was inactive.
With `Cc1nc2n(c(=O)c1CCN1CCC(c3noc4cc(F)ccc34)CC1)CCCC2`, the Potency entry in test [1], in test [3] and in test [5] was “inactive” in each case. For the same molecule, in test [4], the outcome was inactive.
Regarding `CCOC(=O)C(C)Oc1cccc2c(=O)n(CC(=O)Nc3ccc4c(c3)OCCO4)ccc12` (configuration not stated), the result in test [6] and in test [8] was inactive. The Potency result in test [2], in test [7] and in test [5] was “inactive” throughout.
As to `C[C@@H](N)C1CCC(C(=O)Nc2ccncc2)CC1` (some centres not stated), the outcome in test [6] and in test [8] was inactive. Besides, the Potency entry in test [2], in test [7] and in test [5] was “inactive” throughout.
